Compounds without any hit were thinned out: in the full panel of roughly 79,000, 15% have a hit. Activity calls are given as the source filed them. Cut-off read from the data, not from the text of the source: active = growth inhibition above about 70%; inactive = the rest.
Experiments:
[1] = NCI Yeast Anticancer Drug Screen. Data for the rad52 strain (AID 147);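 note: 0% = growth of vehicle-treated control cultures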; conditions: S. cerevisiae rad52 mutant growth inhibition, active compounds read high
Outline: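 DNA repair-defective yeast; compound exposure; growth scored against vehicle controls.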

[2] = NCI Yeast Anticancer Drug Screen. Data for the wt1 strain (AID 149);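 note: 0% = growth of vehicle-treated wt1 cultures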; conditions: S. cerevisiae wt1 strain (SPY 50644) growth inhibition, active compounds read high
Outline: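 Vehicle-normalised growth inhibition; strain wt1; compound exposure.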

[3] = NCI Yeast Anticancer Drug Screen. Data for the rad50EPP+ strain (AID 151);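 note: 0% = growth of vehicle-treated control cultures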; conditions: S. cerevisiae rad50 mutant strain, active compounds read high
Outline: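 rad50EPP+ yeast treated with test compounds. Readout: growth vs vehicle control.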

[4] = NCI Yeast Anticancer Drug Screen. Data for the mgt1 strain (AID 153); conditions: S. cerevisiae mgt1 mutant growth inhibition, active compounds read high
Outline: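 Growth inhibition relative to vehicle controls was scored for the mgt1 yeast strain after compound exposure.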

[5] = NCI Yeast Anticancer Drug Screen. Data for the rad50 strain (AID 155);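 note: 0% = growth of vehicle-only cultures of the same strain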; conditions: S. cerevisiae rad50 strain growth inhibition, active compounds read high
Outline: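 A DNA repair-deficient yeast mutant serves as the test organism; compound-induced growth inhibition is calculated against vehicle-treated cells.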

[6] = NCI Yeast Anticancer Drug Screen. Data for the mec2-1 strain (AID 157); conditions: S. cerevisiae mec2-1 strain, active compounds read high
Outline: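 Growth inhibition is read against vehicle-treated controls after compound exposure of the mec2-1 yeast strain, which is defective in DNA damage repair or cell cycle control.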

[7] = NCI Yeast Anticancer Drug Screen. Data for the rad14 strain (AID 159);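 note: 0% = growth of vehicle-treated control cultures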; conditions: S. cerevisiae rad14 strain growth inhibition, active compounds read high
Outline: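 Vehicle-treated cultures served as the baseline for growth inhibition of a DNA repair-mutant yeast strain exposed to each compound.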

[8] = NCI Yeast Anticancer Drug Screen. Data for the sgs1 mgt1 strain (AID 161);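 note: 0% = growth of cultures given vehicle only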; conditions: S. cerevisiae sgs1 mgt1 strain, active compounds read high
Outline: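 Yeast cells carrying a defined DNA-repair defect were exposed to test compounds. Growth inhibition was measured relative to vehicle-treated controls.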

[9] = NCI Yeast Anticancer Drug Screen. Data for the CLN2oe strain (AID 163);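 note: 0% = growth of vehicle-only control cultures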; conditions: S. cerevisiae CLN2oe strain, active compounds read high
Outline: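 Compound-treated yeast; growth vs vehicle ctrl = % inhibition. Genetically altered strain (cell-cycle control).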

[10] = NCI Yeast Anticancer Drug Screen. Data for the cln2 rad14 strain (AID 165);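 note: 0% = growth equal to vehicle treated cultures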; conditions: S. cerevisiae cln2 rad14 strain, active compounds read high
Outline: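 Growth inhibition, relative to vehicle-treated controls, is the read-out. The test organism is a yeast strain with defined genetic alterations, cln2 rad14.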

[11] = NCI Yeast Anticancer Drug Screen. Data for the bub3 strain (AID 167); conditions: S. cerevisiae bub3 mutant strain, active compounds read high
Outline: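 Inhibition values come from growth of compound-treated mutant yeast normalised to vehicle-treated controls.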

[12] = NCI Yeast Anticancer Drug Screen. Data for the wt2 strain (AID 169);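 note: 0% = growth of vehicle-treated yeast cultures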; conditions: S. cerevisiae wt2 strain growth inhibition, active compounds read high
Outline: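 Compound exposure of yeast; growth compared with vehicle controls; inhibition reported.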

[13] = NCI Yeast Anticancer Drug Screen. Data for the mlh1 strain (AID 171);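 note: 0% = growth of vehicle-treated control cultures of the same strain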; conditions: S. cerevisiae mlh1 strain growth inhibition, active compounds read high
Outline: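 Compounds are applied to a genetically altered yeast strain, and its growth is compared with that of vehicle-treated cultures to give percent inhibition.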

[14] = NCI Yeast Anticancer Drug Screen. Data for the mlh1 rad18 strain (AID 175); conditions: S. cerevisiae mlh1 rad18 strain growth inhibition, active compounds read high
Outline: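 Cells of a genetically altered yeast strain, deficient in DNA damage repair, were treated with compound. Their growth was then compared with that of vehicle-treated cultures to give inhibition.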

[15] = at 5.0 µM (retest, dose inferred, filed as 0.5)
[16] = at 50.0 µM (retest, dose inferred, filed as 5.0)

Measured: growth inhibition

CC[C@@]1(O)C(=O)OCc2c1cc1n(c2=O)Cc2cc3c(CN(C)C)c(O)ccc3nc2-1
active: [1]; at 100.0 µM 87% | [5]; at 33.0 µM 79% | [5]; [16] 85% | [5]; at 50.0 µM 80.7% | [5]; at 100.0 µM 92%
inactive: [1]; at 1.2 µM 5% | [1]; at 3.7 µM 13% | [1]; at 11.0 µM 41% | [1]; at 33.0 µM 68% | [2]; at 1.2 µM -1% | [2]; at 3.7 µM -1% | [2]; at 11.0 µM -2% | [2]; at 33.0 µM -2% | [2]; at 100.0 µM -6% | [3]; at 1.2 µM 30% | [3]; at 3.7 µM 29% | [3]; at 11.0 µM 22% | [3]; at 33.0 µM 23% | [3]; at 100.0 µM 30% | [4]; at 1.2 µM 11% | [4]; at 3.7 µM 2% | [4]; at 11.0 µM 3% | [4]; at 33.0 µM 11% | [4]; at 100.0 µM 18% | [5]; at 1.2 µM 6% | [5]; at 3.7 µM 18% | [5]; [15] 21% | [5]; at 11.0 µM 40% | [6]; at 1.2 µM -2% | [6]; at 3.7 µM -2% | [6]; [15] -3% | [6]; at 11.0 µM -1% | [6]; at 33.0 µM 2% | [6]; [16] -1% | [6]; at 50.0 µM 12.4% | [6]; at 100.0 µM 10% | [7]; at 1.2 µM -1% | [7]; at 3.7 µM -4% | [7]; at 11.0 µM -2% | [7]; at 33.0 µM -6% | [7]; at 100.0 µM -4% | [8]; [15] -3% | [8]; [16] -3% | [8]; at 50.0 µM 4.5% | [9]; at 1.2 µM -2% | [9]; at 3.7 µM -4% | [9]; at 11.0 µM -6% | [9]; at 33.0 µM -13% | [9]; at 100.0 µM -1% | [10]; [15] -3% | [10]; [16] -12% | [10]; at 50.0 µM -5.5% | [11]; at 1.2 µM 0% | [11]; at 3.7 µM -1% | [11]; [15] -3% | [11]; at 11.0 µM -3% | [11]; at 33.0 µM -14% | [11]; [16] -10% | [11]; at 50.0 µM -14.6% | [11]; at 100.0 µM -11% | [12]; at 1.2 µM -1% | [12]; at 3.7 µM 7% | [12]; at 11.0 µM -3% | [12]; at 33.0 µM -2% | [12]; at 100.0 µM -12% | [13]; at 1.2 µM 0% | [13]; at 3.7 µM -4% | [13]; at 11.0 µM -3% | [13]; at 33.0 µM 0% | [13]; at 100.0 µM 0% | [14]; [15] 0% | [14]; [16] 3% | [14]; at 50.0 µM 12.2%

From PubChem BioAssay (NCI)
